A selection: hits, their analogues and other compounds. The true share with any hit is near 3.7%.
A549 tox = Nrf2 qHTS screen for inhibitors: counterscreen for cytotoxicity | Potency, µM (doses to about 46 µM), for the others: at the top dose activity change, negative = cytotoxicity, actives largely listed as inhibitors | actives 0.16% (n = 390,000) | A549 ARE-Fluc cells, CellTiter-Fluor viability, 18-24 h | AID 504648, 2011; also: % is scaled to controls: 0 for no effect and ±100 for the full control effect
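Cytotoxicity counterscreen: CellTiter-Fluor fluorescence was measured in A549 ARE_Fluc cells after 18-24 h of compound exposure in a concentration series. The subsequent BugLite luminescent read reports ARE-luciferase activity.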
ELG1 DNA repair = qHTS screen for small molecules that inhibit ELG1-dependent DNA repair in human embryonic kidney (HEK293T) cells expressing luciferase-tagged ELG1 | HEK293T ELG1-luciferase reporter, luminescence, 16 h; DNA damage induced by 5-fluorouridine | Potency, µM (doses to about 46.1 µM), inactives show at the top dose activity change, negative = inhibition, most hits filed as inhibitors | actives 2.3% (n = 330,000) | AID 504467, 2011; also: % is scaled to controls: 0 for no effect and ±100 for the full control effect; nearly all actives have a fitted effect of over 55% in size
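In this reporter screen, reduction of luminescence relative to DMSO vehicle indicated activity. Compounds and 5-fluorouridine were added together to 2,000 cells per well, incubated for 16 hr at 37 °C, then developed with ONE-Glo.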
Nrf2 ARE act = qHTS of Nrf2 Activators. AREc32 ARE-luciferase reporter (MCF7-derived line), luminescence, 24 h. Potency, µM (highest dose often 46.1 µM), inactives show top-dose activation, hits mostly activators. actives 0.31% (n = 410,000). AID 624171, 2012; also: % of control where 0% means no effect; nearly all actives have a fitted effect of over 65% in size
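Cells of the AREc32 ARE-luciferase line are plated in OPTI-MEM containing 5% FBS and left overnight at 37 deg C. Compounds are pinned in, incubation continues 24 hr, and firefly luciferase signal is then measured.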
Nrf2 block = Nrf2 qHTS screen for inhibitors; Potency, µM (top dose mostly 46 µM), inactives show top-dose activity change, negative = inhibition, most hits filed as inhibitors; A549 ARE-Fluc reporter, luciferase luminescence, 18-24 h; AID 504444, 2011; actives 2.1% (n = 360,000); also: % is scaled to controls: 0 for no effect and ±100 for the full control effect; nearly all actives have a fitted effect of over 60% in size
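Nrf2 function is reported as luminescence of an ARE-controlled luciferase in A549 cells. Compounds were tested at several concentrations, and a CellTiter-Fluor read on the same wells flagged cytotoxicity.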
* hit, by the source's call; ? = inconclusive; / = no result shown; [ ] = another dose, or the depositor's remark. Calls follow the shape of the dose curve; as a rule, active = well fitted curve in the direction sought with a large enough effect; inconclusive = small, poorly fitted or top-dose-only effect, or another doubt; inactive = no such curve, though single readings can be large; an effect the other way counts as inactive or inconclusive. Potency is read from the fitted curve at half-maximal effect.

SMILES	A549 tox	ELG1 DNA repair	Nrf2 ARE act	Nrf2 block
Cn1cccc1/C=N/NC(=O)Cc1cccc2ccccc12	-2.0%	13µM*	0.0%	18.4µM*
Cc1ccccc1C(=O)N1CCC[C@@H]1C(=O)N1CCC[C@H]1C(=O)NCc1ccncc1	/	/	-0.5%	/
Cc1ccccc1NC(=O)CSCn1nnc2c(=O)[nH]c(Cc3ccc(F)cc3)nc21	-0.8%	/	0.3%	8.1%
COc1ccc(/C=N\NS(=O)(=O)c2ccc(C)cc2)cc1COc1ccccc1[N+](=O)[O-]	-16.6%	16.4µM*	9.7%	-22.8%
CCCCN1C(=O)c2[nH]nc(-c3ccccc3O)c2C1c1ccc(OCc2ccccc2)c(OC)c1 (stereo not given)	-13.8%	/	-0.3%	?
COc1ccc(CNn2c(-c3cccc(C)c3)nc3ccccc3c2=O)cc1OC	1.9%	14.6µM*	0.1%	-23.9%
N#Cc1nc(Nc2ccccc2)nc(NC2CCCC2)n1	-7.1%	/	/	-14.6%
CCS(=O)(=O)c1nc(S(=O)(=O)c2ccc(Cl)cc2)c(N2CCC3(CC2)OCCO3)s1	2.3%	0.2%	11.2µM*	6.2%
COc1ccc(Cl)cc1NC(=O)c1nn(C)c2c1CS(=O)(=O)c1ccccc1-2	-8.6%	/	-0.8%	-11.7%
CCOC(=O)c1c(C)[nH]c(C=O)c1Cc1cccc(Cl)c1	?	-2.0%	0.4%	25.9µM*
Cc1nc2ccc(NS(=O)(=O)c3ccc(F)c(F)c3F)cc2s1	5.0%	?	3.9%	-22.1%
N=c1c2ccccc2nnn1-c1ccc(C(F)(F)F)cc1	2.1%	?	-0.4%	2.3%
CC1CN(C(=O)c2ccc(S(=O)(=O)Nc3cccc(C(F)(F)F)c3)cc2)CC(C)O1 (stereo not given)	-8.8%	0.8%	0.6%	13µM*
Cc1ccc(-n2ncc(C(=O)NCc3ccccc3C)c2-n2cccc2)cc1	9.6%	/	-0.9%	-22.8%
COC(=O)c1cccc(NC(=O)C2CCN(S(=O)(=O)Cc3ccccc3)CC2)c1C	12.4%	/	-0.2%	8.8%
CCOC(=O)c1cc(-c2c(Cl)cccc2Cl)no1	-2.0%	13µM*	-0.7%	-20.2%
O=C(c1ccccc1C(F)(F)F)N1CCN(S(=O)(=O)c2ccccc2)CC1	-2.1%	20.6µM*	-0.2%	6.9%
COc1ccccc1NC(=O)c1ccc(-n2ccnc2)c([N+](=O)[O-])c1	3.8%	?	-0.5%	?
c1csc(-c2nc3ccccn3c2Nc2ccc3c(c2)OCCO3)c1	-21.8%	/	-0.4%	23.1µM*
CCc1ccc(-c2nc(CN3CCC(C(=O)NCc4ccc(F)cc4)CC3)c(C)o2)cc1	-2.8%	14.6µM*	3.5%	23.2%
COc1ccc(CCN2C(=O)c3[nH]nc(-c4ccccc4O)c3C2c2cccc(O)c2)cc1OC (stereo not given)	-8.0%	18.4µM*	3.4%	6.3%
Cc1ccc(-c2[nH]ncc2CN2CCN(C(=O)c3cccs3)CC2)cc1C	-6.7%	11.6µM*	-0.8%	1.1%
COc1cc(-c2nc(-c3cccc(C(F)(F)F)c3)no2)cc(OC)c1OC	16.0%	23.1µM*	15.7%	?
CN1C(=O)N(CC(=O)c2ccc3c(c2)OCO3)C(=O)C12CCCCC2	/	/	-2.4%	/
CCC(C)(C)NC(=O)C(c1cccc(OC)c1OC)N(C(=O)CCC(=O)Nc1cc(C)on1)C(C)C (stereo not given)	0.0%	2.5%	0.1%	-3.5%
SMILES	A549 tox	ELG1 DNA repair	Nrf2 ARE act	Nrf2 block
O=C(NCc1ccc2c(c1)OCO2)C(=O)NCC(c1ccco1)N1CCN(c2ccccc2)CC1 (stereo not given)	4.4%	?	-0.7%	?
Cc1c(C(=O)N2CCN(c3ccc(F)cc3)CC2)sc2nc(-c3ccccc3)cn12	/	0.5%	1.5%	-12.1%
Cc1ccc(-c2cc(C(F)(F)F)n3ncc(C(=O)O)c3n2)cc1	-0.5%	9.2%	-0.4%	-16.5%
O=S(=O)(c1ccccc1Cl)N1CCN(c2nc(-c3cccs3)nc3ccccc23)CC1	-2.0%	/	/	3.5%
O=C(CSc1nc2ccccc2c(=O)n1Cc1ccco1)c1ccc(F)cc1	1.7%[1.84 µM]	?	0.3%	11.6µM*
CCN(CC)S(=O)(=O)c1ccc(N2CCOCC2)c(NC(=O)C2CC2)c1	-4.5%	13.2%	-0.1%	5.2%
O=S(=O)(c1cc(F)ccc1F)N1CCN(C2CCCCC2)CC1	1.8%	-3.3%	-0.3%	-0.7%
COc1ccc(C(=O)COC(=O)c2ccc(N(C)C)cc2)cc1	1.6%	-5.2%	0.4%	2.5%
COc1ccc2cc(C(=O)NCc3ccc4c(c3)CCN4C(=O)c3ccc(C)cc3)[nH]c2c1	?	/	6.5%	/
CCOc1cccc(C(=O)Nc2ccc3oc(Cc4ccc(Cl)cc4)nc3c2)c1	?	18.4µM*	-0.3%	20.6µM*
Cc1ccc(CSC(Nc2ccc(F)cc2)=C(C#N)C#N)cc1	?	?	26.0%	20.6µM*
COc1ccccc1Sc1nc(-c2ccccn2)ncc1OC	-6.9%	23.1µM*	0.5%[9.22 µM]	?
O=C(CN1C(=O)S/C(=C\c2ccccc2)C1=O)NNC(=O)c1ccccc1O	5.4%	-0.5%	5.0%	29.8%
Cc1ccc(S(=O)(=O)N(CC(=O)N=Nc2c(O)[nH]c3ccccc23)c2cccc(C)c2)cc1	-10.8%	20.6µM*	-0.1%	?
COc1ccc(NC(=O)C2CCCN(S(=O)(=O)c3ccc4c(c3)CCCN4C(C)=O)C2)cc1 (stereo not given)	7.4%	?	2.6%	-26.3%
COc1cc(OC)cc(-c2cc3nc(C)c(CCC(=O)NC(C)CCc4ccco4)c(C)n3n2)c1 (stereo not given)	1.1%	12.6µM*	-0.4%	?
O=C1CN(C(=O)c2ccc(S(=O)(=O)N3CCCCC3)cc2)C(c2ccc(F)cc2)c2cc(F)ccc2N1 (stereo not given)	1.7%	/	3.5%	-16.8%[9.27 µM]
CCN(CC)S(=O)(=O)c1cccc(NC(=O)COC(=O)c2cc(C)oc2C)c1	-11.1%	20.6µM*	-0.2%	-23.5%
CCc1nnc(NC(=O)/C=C/c2ccco2)s1	?	?	4.47µM*	19.9%
O=C(C[C@@H]1C/C=C/CC[C@H](Cc2ccc(F)cc2)C(=O)O[C@H](c2ccccc2)CNC1=O)NCCO	2.4%	-0.5%	-0.8%	15.3%
COc1cc(C(=O)NCCCNc2nc3c(C)cc(C)cc3cc2C#N)cc(OC)c1OC	10.5%	?	2.0%	0.0%
CCCCCc1c(CC)ncn1CCc1ccccc1OC	/	/	3.3%	/
O=C(c1cnn2c(C(F)(F)F)cc(-c3ccco3)nc12)N1CCc2ccccc2C1	0.5%	23.1µM*	4.2%	?
COc1cc(OC)c(NC(=O)CN(C)S(=O)(=O)c2ccc(-c3ccc(=O)[nH]n3)s2)cc1Cl	6.2%	6.51µM*	2.8%	?
CN(C)c1cc[n+](CC(=O)Nc2ccc(OC(F)F)cc2)cc1	-7.0%	0.0%	1.5%	23.1µM*
